Laboratory results reported in the antibiotic and cytotoxicity screens of Wong et al. (2023).
The campaign covered roughly 39,000 compounds. About 3,300 (8.5%) were called active. The entries come from a sample that favours actives as a whole.

What follows are compounds tested on HepG2 (assay: cytotoxicity call (relative viability < 0.9)). Details: 10 µM.
In the case of `COc1cccc(S(=O)(=O)N(C)C[C@@H]2Oc3ncc(C#CCC(C)C)cc3C(=O)N([C@@H](C)CO)C[C@@H]2C)c1`, the cytotoxicity call is reported as “inactive”. In the case of `COc1ccccc1CNC(=O)C[C@@H]1C[C@@H]2c3cc(NC(=O)Cc4ccncc4)ccc3O[C@@H]2[C@@H](CO)O1`, the cytotoxicity call is reported as “inactive”. `C[C@H](CO)N1C[C@H](C)[C@@H](CN(C)C(=O)Nc2ccc(C(F)(F)F)cc2)Oc2c(NC(=O)Nc3ccccc3)cccc2C1=O` was tested, and the cytotoxicity call was “inactive”. For `COc1ccc(S(=O)(=O)Nc2ccc3c(c2)CC(=O)N([C@H](C)CO)C[C@H](C)[C@@H](CN(C)Cc2ccc(Oc4ccccc4)cc2)O3)cc1`, the cytotoxicity call was “inactive”. For `NCC(=O)Nc1ccc(Br)cc1`, the cytotoxicity call was “inactive”. With `COc1ccc2c(c1)OCC(Cc1ccc(O)c(OC)c1)C2=O` (stereo not given) the cytotoxicity call was “inactive”. For `C[C@@H]1CN([C@H](C)CO)S(=O)(=O)c2ccc(Br)cc2O[C@H]1CN(C)C(=O)c1cnccn1`, the cytotoxicity call was “inactive”. `C[C@@H]1CCCCO[C@@H](CN(C)CC2CCCCC2)[C@@H](C)CN([C@@H](C)CO)C(=O)c2cc(NC(=O)Nc3ccccc3)ccc2O1` was tested, and the cytotoxicity call was “active”. For `CC1CCC(NC(=O)N(CCCl)[NH2+][O-])CC1` (stereo not given), the cytotoxicity call was “inactive”. `O=C(Nc1ncc(SCCN2CCCC2)s1)[C@]1(c2ccc(S(=O)(=O)C3CC3)cc2)C[C@H]1C1CCCCC1` was tested, and the cytotoxicity call was “active”. In the case of `Cc1ccc(S(=O)(=O)N(C)C[C@@H]2Oc3ccc(NC(=O)Nc4ccc(C(F)(F)F)cc4)cc3CC(=O)N([C@H](C)CO)C[C@H]2C)cc1`, the cytotoxicity call is reported as “inactive”. With `Cc1ccc(S(=O)(=O)N2C[C@H](O)COC[C@H]3O[C@H](CC(=O)NCc4ccc(Cl)c(Cl)c4)CC[C@@H]32)cc1` the cytotoxicity call was “inactive”. For `C[C@@H]1CN([C@@H](C)CO)C(=O)c2cc(NC(=O)CCN3CCOCC3)ccc2O[C@H]1CN(C)S(C)(=O)=O`, the cytotoxicity call was “inactive”. In the case of `C[C@@H]1CN([C@@H](C)CO)S(=O)(=O)c2ccc(Br)cc2O[C@@H]1CN(C)C(=O)c1ccncc1`, the cytotoxicity call is reported as “inactive”. In the case of `COCC#Cc1ccc2c(c1)O[C@@H](CN(C)C(=O)Nc1ccc(OC)cc1)[C@H](C)CN([C@@H](C)CO)S2(=O)=O`, the cytotoxicity call is reported as “inactive”. In the case of `C[C@@H]1CCCCO[C@@H](CN(C)S(=O)(=O)c2cn(C)cn2)[C@H](C)CN([C@H](C)CO)C(=O)c2cc(NS(C)(=O)=O)ccc2O1`, the cytotoxicity call is reported as “inactive”. For `NC(Cn1ccc(=O)c(O)c1)C(=O)O` (stereo not given), the cytotoxicity call was “active”. For `C[C@H]1CCCCO[C@H](CN(C)S(=O)(=O)c2ccc(F)cc2)[C@@H](C)CN([C@@H](C)CO)C(=O)c2cc(NC(=O)Nc3ccc(F)cc3)ccc2O1`, the cytotoxicity call was “inactive”. `COc1cccc2c1C(=O)c1c(O)c3c(c(O)c1C2=O)CC(O)(C(=O)CO)CC3OC1CC(N)C(O)C(C)O1` (stereo not given) [listing 1 of 2 here] was tested, and the cytotoxicity call was “active”. For `Cc1ccccc1S(=O)(=O)N1C[C@@H](O)COC[C@H]2O[C@@H](CC(=O)N3CCC(Cc4ccccc4)CC3)CC[C@@H]21`, the cytotoxicity call was “inactive”. `C[C@@H]1CCCCO[C@@H](CN(C)Cc2ccc3c(c2)OCO3)[C@@H](C)CN([C@H](C)CO)C(=O)c2cc(NC(=O)Nc3ccc(F)cc3)ccc2O1` was tested, and the cytotoxicity call was “inactive”. `CO[C@@H]1[C@H](N(C)C(=O)c2ccccc2)C[C@H]2O[C@]1(C)n1c3ccccc3c3c4c(c5c6ccccc6n2c5c31)C(=O)NC4` was tested, and the cytotoxicity call was “active”. In the case of `COc1cccc2c1C(=O)c1c(O)c3c(c(O)c1C2=O)CC(O)(C(=O)CO)CC3OC1CC(N)C(O)C(C)O1` (stereo not given) [listing 2 of 2 here], the cytotoxicity call is reported as “active”. `C[C@@H]1CN([C@H](C)CO)S(=O)(=O)c2ccc(-c3cncnc3)cc2O[C@@H]1CN(C)C(=O)c1cccc(F)c1` was tested, and the cytotoxicity call was “inactive”. `C=CCOC(=O)N(C)C[C@@H]1OCCCC[C@H](C)Oc2ccc(NC(=O)Nc3ccccc3)cc2C(=O)N([C@@H](C)CO)C[C@H]1C` was tested, and the cytotoxicity call was “inactive”. With `C[C@H](CO)N1C[C@H](C)[C@@H](CN(C)CC2CC2)OCCCC[C@H](C)Oc2ccc(NC(=O)Nc3ccc(F)cc3)cc2C1=O` the cytotoxicity call was “inactive”. For `CCOC(=O)[C@H]1C/C=C/C[C@H](C(=O)OCC)C(=O)O[C@H]2[C@@H](OC)O[C@H](CO)[C@@H](OC(=O)Nc3ccc4c(c3)OCO4)[C@@H]2OC1=O`, the cytotoxicity call was “active”. For `C[C@H]1CN([C@@H](C)CO)C(=O)c2cc(NS(=O)(=O)c3cn(C)cn3)ccc2O[C@@H]1CN(C)CC1CC1`, the cytotoxicity call was “inactive”. With `COc1ccc(CN(C)C[C@@H]2Oc3c(NC(=O)c4ccc(-c5nccs5)cc4)cccc3C(=O)N([C@@H](C)CO)C[C@H]2C)cc1` the cytotoxicity call was “active”. In the case of `O=c1[nH]c(=O)c2ccccc2[nH]1`, the cytotoxicity call is reported as “inactive”. For `O=C(NCc1ccccc1)OCCO`, the cytotoxicity call was “inactive”. `C[C@H](CO)N1C[C@H](C)[C@H](CN(C)C(=O)Nc2ccccc2)Oc2ccc(NC(=O)CCCN(C)C)cc2C1=O` was tested, and the cytotoxicity call was “inactive”. In the case of `O=C(C[C@@H]1CC[C@@H]2[C@H](COC[C@@H](O)CN2C(=O)Nc2ccc(Cl)cc2)O1)NC1Cc2ccccc2C1`, the cytotoxicity call is reported as “active”. With `C[C@H](CO)N1C[C@H](C)[C@H](CN(C)Cc2ccc(Cl)c(Cl)c2)OCCCC[C@H](C)Oc2ccc(NC(=O)C3CCCCC3)cc2C1=O` the cytotoxicity call was “inactive”. In the case of `CN(C)CCOC(c1ccc(Cl)cc1)c1ccccn1.O=C(O)C=CC(=O)O` (stereo not given), the cytotoxicity call is reported as “inactive”. With `C[C@@H]1CN([C@H](C)CO)C(=O)c2cccc(NC(=O)C3CCOCC3)c2O[C@@H]1CN(C)Cc1ccncc1` the cytotoxicity call was “inactive”. `C[C@@H]1CN([C@H](C)CO)C(=O)c2cc(C#Cc3cccnc3)cnc2O[C@@H]1CN(C)Cc1ccc(F)cc1` was tested, and the cytotoxicity call was “inactive”. `O=C(C[C@@H]1CC[C@H]2[C@@H](COC[C@@H](O)CN2S(=O)(=O)c2ccccc2F)O1)N1CCC(Cc2ccccc2)CC1` was tested, and the cytotoxicity call was “inactive”. `COc1ccccc1NC(=O)N(C)C[C@@H]1Oc2ncc(C#CCN(C)C)cc2C(=O)N([C@@H](C)CO)C[C@@H]1C` was tested, and the cytotoxicity call was “inactive”. `COc1ccc2c(=O)cc(-c3ccccc3OC)oc2c1` was tested, and the cytotoxicity call was “inactive”. With `Cc1c(-c2c(-c3ccc(F)o3)sc3ncnc(O[C@H](Cc4ccccc4OCc4ccnn4CC(F)(F)F)C(=O)O)c23)ccc(OCCN2CCN(C)CC2)c1Cl` the cytotoxicity call was “active”. For `Oc1cc(O)c2cc(O)c(-c3ccc(O)c(O)c3)[o+]c2c1.[Cl-]`, the cytotoxicity call was “inactive”. `CS(=O)(=O)NCc1nnnn1-c1ccc(F)c(F)c1` was tested, and the cytotoxicity call was “inactive”. `C[C@@H]1CN([C@H](C)CO)C(=O)c2cc(NC(=O)Cc3cn(C)c4ccccc34)ccc2O[C@H]1CN(C)Cc1ccc(C(F)(F)F)cc1` was tested, and the cytotoxicity call was “inactive”. `C[C@@H]1CN([C@H](C)CO)C(=O)c2cccc(NC(=O)Nc3ccc(C(F)(F)F)cc3)c2O[C@@H]1CN(C)Cc1ccc(-c2ccccc2)cc1` was tested, and the cytotoxicity call was “active”. In the case of `C[C@H]1CN([C@@H](C)CO)C(=O)c2cccc(NC(=O)C3CCCCC3)c2O[C@@H]1CN(C)Cc1ccc(C(=O)Nc2ccccc2N)cc1`, the cytotoxicity call is reported as “inactive”. `C[C@H]1CN([C@@H](C)CO)C(=O)c2cc(NC(=O)Nc3ccccc3)ccc2O[C@H]1CN(C)C(=O)Nc1cccc2ccccc12` was tested, and the cytotoxicity call was “inactive”. `Cc1ccc(S(=O)(=O)Nc2ccc3c(c2)C(=O)N([C@H](C)CO)C[C@H](C)[C@H](CN(C)S(=O)(=O)c2ccc(Cl)cc2)OCCCC[C@@H](C)O3)cc1` was tested, and the cytotoxicity call was “inactive”. `N[C@H](C(=O)O)c1cc(O)cc(O)c1` was tested, and the cytotoxicity call was “inactive”. `C[C@@H]1CN([C@H](C)CO)C(=O)c2cc(NC(=O)c3ccccc3)ccc2O[C@@H](C)CCCCO[C@@H]1CN(C)C(=O)Nc1cccc2ccccc12` was tested, and the cytotoxicity call was “inactive”. `CCCC(=O)N(CCc1c[nH]c2ccccc12)[C@@H]1CC(C(=O)NCCO)=C[C@H](Oc2c(I)cc(CO)cc2OC)[C@H]1O` was tested, and the cytotoxicity call was “inactive”. For `O=C(O)c1ccc(-c2ccccc2)cc1`, the cytotoxicity call was “inactive”. `C[C@@H]1CN([C@H](C)CO)C(=O)c2cc(NC(=O)Nc3ccc(C(F)(F)F)cc3)ccc2O[C@H]1CN(C)C(=O)Nc1cccc2ccccc12` was tested, and the cytotoxicity call was “active”. With `CN(C)C(=O)N1C[C@@H]2[C@@H](C1)C(=O)N(C)C21CCN(S(C)(=O)=O)CC1` the cytotoxicity call was “inactive”. With `COc1ccc(NC(=O)N(C)C[C@H]2Oc3ccc(NC(=O)CCN4CCOCC4)cc3CC(=O)N([C@H](C)CO)C[C@H]2C)cc1` the cytotoxicity call was “inactive”. In the case of `Cc1ccc(S(=O)(=O)Nc2ccc3c(c2)C(=O)N([C@H](C)CO)C[C@H](C)[C@@H](CN(C)Cc2ccc(C(F)(F)F)cc2)OCCCC[C@@H](C)O3)cc1`, the cytotoxicity call is reported as “inactive”. With `C[C@@H]1CCCCO[C@@H](CN(C)C(=O)NC2CCCCC2)[C@H](C)CN([C@H](C)CO)C(=O)c2cc(NC(=O)CCC(F)(F)F)ccc2O1` the cytotoxicity call was “inactive”. In the case of `O=S(=O)(NCCCN(CCCc1ccccc1)CCCc1ccccc1)c1cccc2cnccc12`, the cytotoxicity call is reported as “inactive”. With `Cc1noc(C)c1S(=O)(=O)N(C)C[C@H]1Oc2ccc(NS(=O)(=O)c3cn(C)cn3)cc2CC(=O)N([C@@H](C)CO)C[C@H]1C` the cytotoxicity call was “inactive”. `C[C@@H]1CCCCO[C@H](CN(C)C(=O)Nc2ccc(C(F)(F)F)cc2)[C@@H](C)CN([C@@H](C)CO)C(=O)c2cc(NC(=O)Nc3ccc(C(F)(F)F)cc3)ccc2O1` was tested, and the cytotoxicity call was “inactive”. In the case of `C[C@@H]1CCCCO[C@@H](CN(C)Cc2ccc(C(=O)Nc3ccccc3N)cc2)[C@@H](C)CN([C@H](C)CO)C(=O)c2cc(NC(=O)c3ccccc3)ccc2O1`, the cytotoxicity call is reported as “active”. For `C[C@H](CO)N1C[C@H](C)[C@@H](CN(C)Cc2ccc(Cl)c(Cl)c2)Oc2ccc(NC(=O)CCC(F)(F)F)cc2CC1=O`, the cytotoxicity call was “inactive”. `CC1=C(C(=O)O)N2C(=O)[C@@H](NC(=O)[C@H](N)c3ccc(O)cc3)[C@H]2SC1` was tested, and the cytotoxicity call was “inactive”. With `C[C@@H]1CN([C@H](C)CO)C(=O)Cc2cc(NC(=O)Nc3cccc4ccccc34)ccc2O[C@@H]1CN(C)Cc1ccc(-c2ccccc2)cc1` the cytotoxicity call was “inactive”. `C[C@@H]1CN([C@@H](C)CO)C(=O)c2cc(NC(=O)Nc3ccc4c(c3)OCO4)ccc2O[C@@H](C)CCCCO[C@@H]1CN(C)S(=O)(=O)c1ccc(F)cc1` was tested, and the cytotoxicity call was “inactive”.
